The campaign covered roughly 52,000 compounds. About 1,700 (3.3%) were called active. The sample as a whole holds a higher share of actives than the screen did. A number with no mark means an inactive call. No stated cut-off is given here; in the data, active means survival mostly below about 52% (no sharp cut-off); inactive means mostly above about 56%.

The subject of this experiment is Wild type. Briefly: growth inhibition of S. aureus wild type versus tarO mutant, primary screen, teichoic acid synthesis inhibitors, RN4220, OD600 (AID 463173). The following applies: S. aureus RN4220 wild type/DeltatarO growth, OD600, 18 h, hits give low values, screened at 18.75 µg/mL (by protocol).
As to `COc1ccc2nc3oc(C(=O)Nc4cccc(C(F)(F)F)c4)cc3cc2c1`, the survival is 66%.

For `CCCSc1nc2sc3c(c2c(=O)n1-c1ccc(C)cc1)CCCC3`, the survival is 5% (active).

Regarding `Cc1cccc(OCCCCn2c(C3CC(=O)N(c4ccc(C)cc4C)C3)nc3ccccc32)c1` (configuration not stated), the survival was 18%.

With `COc1ccc(C(=O)n2nc(-c3ccc(Cl)cc3)nc2NCc2ccco2)cc1`, the survival was 99%.

For the compound `Cc1ccc2oc(C(=O)Nc3nc(-c4ccc(F)cc4)ns3)c(C)c2c1`, the survival was 87%.

As to `CN(C)c1ccc(CNC(=O)CCCn2ccc3cc(S(=O)(=O)N4CCCC4)ccc32)cc1`, the survival was 0% (active).

Consider `CC(C(=O)NCC1CCCO1)N(C(=O)c1snc(C(N)=O)c1N)c1cccc(F)c1` (configuration not stated), for which the survival was 101%.

Consider `COc1cc(NS(=O)(=O)c2ccc3[nH]c4c(c3c2)CCCC4)cc(OC)c1OC`, for which the survival is 129%.

For the compound `COc1ccc(-c2cc(C(F)(F)F)nc(SCC(=O)NCCc3ccccc3)n2)cc1OC`, the survival was 81%.

For the compound `N#Cc1c(N2C(=O)C3C4C=CC(C4)C3C2=O)sc2c1CCCC2` (configuration not stated), the survival was 108%.

For `CCCCNc1cc(NC2CCCCC2)c2c3c(onc13)-c1ccccc1C2=O`, the survival was 117%.

As to `COc1ccc(OC)c(-c2cc(C(=O)Nc3ccc(C)c(C)c3)no2)c1`, the survival was -9% (active).

In the case of `Cc1ccc(OCc2nc3ccccc3n2CCOc2ccc(Cl)cc2)cc1`, the survival is 26% (active).

As to `CCc1ccc(C2C(C(=O)Nc3ccccc3OC)=C(C)Nc3c(C(=O)Nc4ccc(C)cc4)cnn32)cc1` (configuration not stated), the survival was 74%.

Take `COC(=O)c1ccc(-n2nnc(-c3nsc(NC(=O)c4ccc(Cl)cc4)n3)c2C)cc1`: the survival is 79%.

Consider `Cc1nn(C)c2c1c(-c1ccccc1)cc(=O)n2Cc1ccccc1F`, for which the survival is 120%.

On to `COc1ccc(-c2nc(CSCC(=O)NCCc3ccccc3)c(C)o2)cc1`, for which the survival is 95%.

Turning to `CCOc1cccc2c1N[C@@H](c1ccc(C(=O)O)cc1)[C@H]1CC=C[C@@H]21`, the survival is 78%.

As for `CCOC(=O)c1ccc(CNS(=O)(=O)c2c(C)ccc3nsnc23)o1`, the survival was 105%.

Turning to `CCN1C(=O)SC(CC(=O)O)C1=O` (configuration not stated), the survival is 99%.

`O=C(C1CCN(c2ncnc3c2nc2n3CCCCC2)CC1)N1CCN(c2ccccc2)CC1`: the survival was 71%.

Regarding `CCN1CCN(C(=O)Cn2ncc3c4ccccc4n(Cc4ccccc4F)c3c2=O)CC1`, the survival was 82%.

Take `CCOCN(C(=O)Cn1c(C)nc2ccccc21)c1c(C)cccc1CC`: the survival was 124%.

As for `CCc1ccc(NC(=O)CN(c2ccc(C)cc2)S(=O)(=O)c2c(C)nn(C)c2C)cc1`, the survival was 76%.

With `CCN(CC)C(=O)Cn1c(=O)nc(-c2ccccc2F)c2cc(Cl)ccc21`, the survival is 73%.

For the compound `COc1cccc(CNC(=O)CCCN2C(=O)CSc3c2c(C)nn3-c2ccccc2)c1`, the survival is 89%.

For `CCCCCc1ccc(-c2ccc(Br)cc2)nc1`, the survival is -3% (active).

Turning to `CC1=C(c2ccc(C)c(C)c2)S(=O)(=O)N=C1N1CCC(C(=O)N2CCC(C(N)=O)CC2)CC1`, the survival is -4% (active).

Consider `COc1ccc(CNC(=O)c2cnn(-c3ccc(OC)cc3)c2C2CCN(C(=O)OC(C)(C)C)CC2)cc1`, for which the survival was 76%.

As to `CCOC(=O)c1scc(-c2ccc(C)cc2)c1S(=O)(=O)Nc1ccc(OC)c(Cl)c1`, the survival was 90%.

Consider `CCOc1ccccc1NC(=O)N(Cc1ccc(C)o1)C1CCN(C(C)=O)CC1`, for which the survival is 75%.

Regarding `O=C1c2ccccc2-c2onc3c(Br)cc(NC4CCCCC4)c1c23`, the survival was 86%.

Turning to `CCCN1CCN(CC2=C(C(=O)OCC)C(c3ccc(OC(C)C)cc3)NC(=O)N2)CC1` (configuration not stated), the survival was 72%.

As for `COc1ccccc1CNC(=O)c1cccn1-c1nnc(N2CCCCC2)s1`, the survival is 10% (active).

With `CCOC(=O)CC(N)c1ccc2c(c1)OCO2` (configuration not stated), the survival is 111%.

As to `Fc1ccc(-n2ncc3c(NC4CCCCCC4)ncnc32)cc1`, the survival was 76%.

`Cc1ccccc1Cn1c2ccccc2c2cnn(CC(=O)N3CCC(C)CC3)c(=O)c21`: the survival is 12% (active).

For `CC(C)Oc1ccc(CNC(=O)c2ccccc2NC(=O)c2nsc3ccccc23)cc1`, the survival was 124%.

Turning to `CN(C)c1ccc(NC(=O)CN2C(=O)c3ccccc3Sc3ccc(C(=O)N4CCCC4)cc32)cc1`, the survival is -4% (active).

Consider `COc1ccc(NC(=O)CSc2nc(-c3ccccc3)nc3cc(=O)[nH]n23)cc1`, for which the survival was 73%.

For `CCOC(=O)CC(=O)CSc1nc2ccccc2c(=O)n1CCc1ccc(S(N)(=O)=O)cc1`, the survival is 71%.

Turning to `CCOc1ccc(NC(=O)c2ccc(-c3nc(COc4ccccc4)c(C)o3)cc2)cc1`, the survival was 89%.

As to `CCN1CCN(C(c2ccccc2)c2c(O)cc(C)n(CCOC)c2=O)CC1` (configuration not stated), the survival was 91%.

In the case of `O=C(Cn1c(=O)n(Cc2ccc(C(=O)NCc3ccc4c(c3)OCO4)cc2)c(=O)c2ccccc21)Nc1ccc(F)cc1F`, the survival was 111%.

Turning to `O=S(=O)(c1ccccc1)c1nc(-c2cccs2)oc1SCc1ccc(F)cc1`, the survival was 61%.

For `COC(=O)c1cc(-c2ccccc2)sc1N`, the survival is 116%.

In the case of `CCCn1c2ccccc2c2cnn(CC(=O)NCCc3ccc(S(N)(=O)=O)cc3)c(=O)c21`, the survival was 134%.

Regarding `CCOc1cc(C(=O)N2CCn3c4c(c5cc(C)ccc53)CCCC42)cc(OCC)c1OCC` (configuration not stated), the survival is 67%.

With `COc1ccc(C)cc1S(=O)(=O)Nc1cccc(-c2ccc(N3CCCC3)nn2)c1`, the survival was 77%.

With `CCOC(=O)c1cc(-c2ccccc2)n(CCCC(=O)Nc2ccc(C)cc2Cl)c1C`, the survival was 91%.

As for `O=C(NC1CC2CCCC(C1)N2CC(=O)N1CCCc2ccccc21)c1ccccc1` (configuration not stated), the survival is 97%.

On to `COc1cccc(NC(=O)c2cc3c(=O)n(Cc4cccnc4)ccc3nc2C)c1`, for which the survival was 78%.

Turning to `Cc1cc(NC(=O)c2oc3c(c2C)-c2[nH]ncc2CC3)ccc1Br`, the survival is 1% (active).

On to `O=C(CCc1nnc2n(Cc3ccccc3Cl)c(=O)c3ccccc3n12)Nc1ccc(F)c(F)c1`, for which the survival is 89%.

For `Cc1ccc(OC(C)C(=O)Nc2nonc2-c2ccc(Br)cc2)cc1C` (configuration not stated), the survival was 72%.

`COc1cccc(CNc2ncnc3c2nnn3C)c1`: the survival is 79%.

Turning to `COc1ccccc1NC(=O)CSC1=Nc2ccccc2N=C(c2ccc(F)cc2)C1`, the survival was 71%.

Consider `COc1ccc(Cn2c(SCC(=O)N3CCN(c4ccc(F)cc4)CC3)nc3ccccc32)cc1`, for which the survival is 45%.

Take `CCc1cccc(NC(=O)C(Cc2ccccc2)n2cccc2)c1` (configuration not stated): the survival was 12% (active).

`COc1ccc(F)cc1S(=O)(=O)NCCc1sc2nc(-c3ccc(F)cc3)nn2c1C`: the survival is 57%.

Take `CCNc1c(NC(=O)c2ccccc2OCC)c(=O)oc2ccccc12`: the survival was 90%.

As for `COC(=O)c1ccccc1NC(=O)Cn1nc(C(F)(F)F)c2c1CCCC2`, the survival was -5% (active).

As for `Cc1cccc(-n2ncc3c(Nc4ccc(Oc5ccc(Cl)cc5)cc4)ncnc32)c1`, the survival is 88%.

Turning to `COc1ccc2c(c1)c1c(c(=O)n(Cc3ccccc3)c(=O)n1CC(=O)Nc1ccc(C)cc1C)n2C`, the survival is -4% (active).

With `Cc1ccc(N2CCN(S(=O)(=O)c3cc(C(=O)Nc4cc(Cl)cc(Cl)c4)ccc3F)CC2C)cc1` (configuration not stated), the survival is 71%.

On to `Cc1ccc(-n2c(SCC(=O)O)nc3sc4c(c3c2=O)CCCC4)cc1`, for which the survival is 73%.

In the case of `COc1ccc(C)c(N2C(=O)CC(N3CCN(c4ccc(F)cc4)CC3)C2=O)c1` (configuration not stated), the survival is 109%.

Regarding `Cc1ccc2[nH]c3c(=O)n(CC(=O)N(CCN(C)C)Cc4ccccc4)ncc3c2c1`, the survival is 99%.

Consider `CCCN(CCC)CCNC(=O)C1CCN(c2nc3ccc(CC)cc3s2)CC1`, for which the survival is 67%.

For the compound `COc1cc(C2C(=O)N(C3CCCCC3)CC(=O)N2CCc2ccccc2)ccc1OC(C)C` (configuration not stated), the survival was 89%.

On to `CCOc1cc(CNc2ccc(O)cc2)cc(Cl)c1OCc1ccccc1`, for which the survival was -5% (active).

As to `COc1cc(OC)c(NC(=O)CCCn2nc(C)c3c(C)n(-c4ccccc4)nc3c2=O)cc1Cl`, the survival was 0% (active).

Regarding `Cc1ccc(CNS(=O)(=O)c2ccc(C(=O)N(C)C)s2)cc1`, the survival is -6% (active).

`CC(=O)Nc1nonc1-c1nnc(SCC(=O)Nc2ccccc2)n1-c1ccccc1`: the survival is 51%.

In the case of `CCOc1ccccc1NC(=O)c1c(NC(=O)c2ccccc2C)sc2c1CCC(C)C2` (configuration not stated), the survival is 75%.

Turning to `COc1ccc(C(=O)NC2CC(=O)N(c3ccc4c(c3)OCCO4)C2)cc1` (configuration not stated), the survival was 143%.

Take `CCc1nc(-c2cc(S(=O)(=O)N3CCN(c4ccccc4OC)CC3)ccc2OC)no1`: the survival is 69%.

In the case of `O=C(O)c1ccc(Cn2cnc3cccnc32)cc1`, the survival was 55%.

As for `CCN(c1ccccc1)S(=O)(=O)c1ccc(-c2cc(C)no2)s1`, the survival is 159%.

Turning to `Cc1ccc(CNC(=O)CCC(=O)N2Cc3ccccc3Oc3ncccc32)cc1`, the survival was 73%.

Regarding `COCCn1c(CNC(=O)c2cccc(N(C)C)c2)nc2cccnc21`, the survival is 65%.

For `Cc1cc(-c2nc3ncccc3o2)ccc1NC(=O)COc1ccc(C(C)(C)C)cc1`, the survival is 26% (active).

For `CN(C)C(=O)CN(C#N)c1nc(Cl)nc(N(C)C)n1`, the survival is 110%.

In the case of `CCOC(=O)c1ccccc1NC(=O)Cn1c(=O)n(-c2ccc(CC)cc2)c(=O)c2c(C)c(C(=O)N(C)C)sc21`, the survival is -2% (active).

Regarding `Nc1ccc2c(c1)ncn2CCO`, the survival is 115%.

Turning to `O=C(CCSCc1cccc(Cl)c1)NCCc1ccc(Cl)cc1`, the survival was 67%.

Consider `CC1CCN(C(=O)CN(C)S(=O)(=O)c2ccc3ccccc3c2)CC1`, for which the survival was 115%.

For the compound `O=C(CCn1c(=O)c2cccn2c2cccnc21)NCc1ccccc1Br`, the survival was 93%.

As to `CCn1c2ccccc2c2cc(CN3CCN(Cc4ccccc4Cl)CC3)ccc21`, the survival was 1% (active).

Take `Cc1ccc(S(=O)(=O)N2CCN(C(=O)CN3CCOCC3)C2C(C)C)cc1` (configuration not stated): the survival was 105%.

As for `Cc1cc(Cl)ccc1NC(=O)C1CCCN(c2nnc(C)c3c(C)n(-c4ccccc4)nc23)C1` (configuration not stated), the survival was 70%.

As for `COc1ccc2c(c1)c1c(c(=O)n(CCc3ccccc3)c(=O)n1Cc1ccccc1)n2C`, the survival is 57%.

The values above are taken from PubChem BioAssay AID463173 (ICCB-Longwood Screening Facility, Harvard Medical School, 2010).
